Results filed as inconclusive are left out. A call without a number means that no potency is given here. Calls of active or inactive are those of the source. The call rests on the fitted dose curve.
experiment: qHTS for Inhibitors of Cell Surface uPA Generation: Wild-type Protective Antigen (WT-PrAg) Counterscreen for Cherry-picked Compounds; settings: cells, WT protective antigen toxicity counterscreen; series mostly up to 115 µM
Potency means the concentration at half of the fitted maximal effect.

Compound | Potency
COc1ccccc1C(=O)NCc1ccccc1 | inactive
c1ccc(C2[C@H]3CN(Cc4cccnc4)[C@H](c4ccccc4)C34CC2(c2ccccc2)C4)cc1 (stereo not given in full) | inactive
O=C(O)c1ccc(-n2nnnc2SCc2cccc(Br)c2)cc1 | inactive
Cc1c([N+](=O)[O-])c2ccc(O)cc2n1-c1ccccc1 | inactive
Cc1ccc(NC(=S)N2CCN(Cc3ccc4c(c3)OCO4)CC2)c(C)c1 | inactive
COc1cc2c(cc1OC)CN(C(=O)c1ccc(-c3ccccc3)cc1)CC2 | inactive
COc1ccccc1N1CCN(CC(=O)c2c(C)[nH]c3ccccc23)CC1 | inactive
Cc1nn2c(=O)cc(CSc3nc4ccccc4[nH]3)nc2s1 | inactive
CCCCNc1c(-c2ccc(-c3cccc(Cl)c3)cc2)nc2ccccn12 | inactive
COC(=O)c1c(NC(=O)c2c(OC)cccc2OC)sc2c1C(C(=O)OC)CC2 (stereo not given) | 46.5 µM (active)
CCC(C)Sc1nnc(NS(=O)(=O)Cc2ccccc2)s1 (stereo not given) | inactive
COCCNC(=S)N(CCc1c(C)[nH]c2ccccc12)Cc1ccco1 | inactive
C=CCOC(=O)C1=C[C@H](c2ccc(C(F)(F)F)cc2)[C@@H](CCCO)[C@H](OCC)O1 | inactive
O=C(NC(=S)Nc1c(F)cc(F)cc1Br)c1ccc2c(c1)OCCO2 | inactive
COCCOC(=O)C1=C(C)NC(=O)NC1c1cccc2ccccc12 (stereo not given) | inactive
CCC(C)Nc1cc(C)nc2ncnn12 (stereo not given) | inactive
O=C1C=CC(O)(c2cc(=O)c3c(O)cc(O)cc3o2)C=C1 | 16.5 µM (active)
COc1ccc(S(=O)(=O)N2CCN(Cc3ccccc3)CC2)c(C)c1 | inactive
O=C1C=C(NNC(=O)c2ccncc2)CC(c2ccccc2)C1 (stereo not given) | inactive
O=C(Nc1c(C(=O)O)oc2ccc(Br)cc12)c1ccccc1 | inactive

Compound | Potency
O=C(Nc1ccc(NC(=O)c2ccco2)c(Cl)c1)c1ccccc1 | inactive
COc1ccc(CCNC(=O)Cn2c(=O)n(-c3cc(F)ccc3F)c(=O)c3sccc32)cc1OC | inactive
CCOc1ccc(-c2n[nH]c(=S)n2Cc2ccccc2)cc1 | inactive
Cc1cccc(C(=O)NCC(=O)OCC(=O)NC2CCCCCCC2)c1 | inactive
CN(C(=O)c1ccccc1C(=O)OCC(=O)NCc1ccccc1)C1CCCCC1 | inactive
Cc1nc2nc(C)c(NS(=O)(=O)c3ccc(Cl)cc3)c(=O)n2[nH]1 | inactive
CC1=CC(C)C(C[N+]2(C)CCCCC2)C(C)C1 (stereo not given) | inactive
COc1cc(C(=O)N/N=C(\Cc2ncc[nH]2)c2ccccc2)cc(OC)c1OC | inactive
C[C@H]1CN([C@@H](C)CO)C(=O)c2cc(NS(=O)(=O)c3ccc(Cl)cc3)ccc2O[C@@H]1CN(C)CC1CCCCC1 | inactive
CCOC(=O)C1CCN(C(=O)COC(=O)c2c(C)c(CC)nc3ccccc23)CC1 | inactive
COc1ccc(NC(=O)c2nn(C)c3c2CS(=O)(=O)c2ccccc2-3)cc1 | inactive
O=C(C1CCCCN1S(=O)(=O)c1ccc(F)cc1)N1CCN(c2ccccc2F)CC1 (stereo not given) | inactive
CCNC(=S)NNC(=O)c1ccncc1 | inactive
COc1ccc(C(=O)NNC(=O)Cc2ccc(Cl)cc2)cc1 | inactive
O=C(Nc1cccc(C2=NCCN2)c1)Nc1cccc(C2=NCCN2)c1 | inactive
COC(=O)[C@@]1(Cc2ccc(F)cc2)[C@H]2c3cc(C(=O)N(C)C)n(Cc4c(CO)[nH]cc(C)c4=O)c3C[C@H]2CN1C(=O)c1ccccc1 | inactive
CCOc1ccc(CN2CCN(C(=O)Cc3ccccc3)CC2)cc1 | inactive
O=C(O)c1ccc(-c2ccc(/C=C3\NC(=O)N(Cc4ccc(Cl)cc4)C3=O)o2)cc1 | inactive
O=C1NC(CCc2ccccc2)C(=O)N1Cc1ccccc1Cl (stereo not given) | inactive
Cc1ccc2nc(Nc3ccc(Cl)cc3)c3nncn3c2c1 | inactive

— PubChem BioAssay AID720518 (National Center for Advancing Translational Sciences (NCATS), 2013)
